Reference: PubChem BioAssay AID436 (Emory University Molecular Libraries Screening Center, 2006)
The campaign covered roughly 72,000 compounds. About 350 (0.49%) were called active. What follows is part of a selection rich in actives, with near analogues and random picks from the rest. A number with no mark means an inactive call.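 How the source made its calls: active means activity remaining at or below 50% of control, provided the compound also passes the data quality filters; inactive means the rest, including low values that fail the filters.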

What follows are molecules tested against Ubiquitin carboxyl-terminal hydrolase BAP1 (Homo sapiens) (UniProt Q92560) (assay: BAP1 ubiquitin hydrolase activity blockers – biochemical, Ub-AMC fluorescence, kinetic, primary screen (AID 436;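 further: 100% = DMSO wells rate and 0% = substrate alone blank rate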)). Conditions: recombinant BAP1, Ub-AMC hydrolysis fluorescence kinetic; at 20 µM; active compounds read low.
Chain of Ubiquitin carboxyl-terminal hydrolase BAP1 (Homo sapiens) (Q92560 whole entry, looked up): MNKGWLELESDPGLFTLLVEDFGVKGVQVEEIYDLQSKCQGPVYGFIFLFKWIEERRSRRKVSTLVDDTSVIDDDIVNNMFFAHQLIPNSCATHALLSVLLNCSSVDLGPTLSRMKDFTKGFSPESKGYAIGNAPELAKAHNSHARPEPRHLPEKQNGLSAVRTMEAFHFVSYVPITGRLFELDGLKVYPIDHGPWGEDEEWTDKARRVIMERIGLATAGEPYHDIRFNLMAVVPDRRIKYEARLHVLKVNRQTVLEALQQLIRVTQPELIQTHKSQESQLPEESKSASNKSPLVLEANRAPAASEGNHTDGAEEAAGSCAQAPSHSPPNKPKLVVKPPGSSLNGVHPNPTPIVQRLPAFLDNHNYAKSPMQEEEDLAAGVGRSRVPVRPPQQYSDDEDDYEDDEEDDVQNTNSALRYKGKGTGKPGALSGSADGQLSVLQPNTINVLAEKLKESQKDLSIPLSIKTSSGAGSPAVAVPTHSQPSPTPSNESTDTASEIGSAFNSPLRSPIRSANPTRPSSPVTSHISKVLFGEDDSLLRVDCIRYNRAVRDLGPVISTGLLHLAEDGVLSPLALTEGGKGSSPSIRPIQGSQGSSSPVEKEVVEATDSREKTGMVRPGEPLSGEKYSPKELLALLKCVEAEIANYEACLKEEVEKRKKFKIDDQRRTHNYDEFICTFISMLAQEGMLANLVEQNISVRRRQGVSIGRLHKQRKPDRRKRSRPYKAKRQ
Work on `COC(=O)c1ccc(C(=O)Nc2cccc3c2C(=O)c2ccccc2C3=O)cc1` yielded an activity remaining (% of control) of 177%.
For `N#Cc1cccc2c1-c1ccc([N+](=O)[O-])cc1C2=O`, the activity remaining (% of control) was 96.3%.
For `COc1ccc(C=Nc2sc(C)c(C)c2C#N)cc1`, the activity remaining (% of control) was 103%.
Work on `CC(C)(C)c1ccc(OCC(O)CN2CCN(c3ccccc3F)CC2)cc1` (centres undefined) yielded an activity remaining (% of control) of 152%.
`O=C(Nc1cccc(-c2nc3ccccc3o2)c1)C1CCCCC1` gave an activity remaining (% of control) of 79.6%.
Work on `Cc1cc(C)cc(NC(=O)CCN2C(=O)c3ccccc3C2=O)c1` yielded an activity remaining (% of control) of 49.9%.
`FC(F)(F)c1nnc2sc(-c3ccco3)nn12` was tested, and the activity remaining (% of control) was 92.7%.
In the case of `CCOc1ccc(CN(Cc2ccco2)C(c2cccs2)c2nnnn2C(C)(C)C)cc1` (centres undefined), the activity remaining (% of control) is reported as 36.6% (active).
`Cn1c(=O)[nH]c(=O)c2c1nc(N1CCOCC1)n2CCO` was tested, and the activity remaining (% of control) was 159%.
Molecule `Cc1cccc2cc(CN(Cc3ccc4c(c3)OCO4)Cc3nnnn3C3CCCC3)c(=O)[nH]c12` has an activity remaining (% of control) of 53.1%.
`Cc1ccc(OCC(=O)Nc2ccc(C)c(Cl)c2)cc1C` was tested, and the activity remaining (% of control) was 81.6%.
For `CCC(c1nnnn1C1CCCC1)N(Cc1cccs1)Cc1cc2cccc(C)c2[nH]c1=O` (centres undefined), the activity remaining (% of control) was 49.7% (active).
Molecule `CCOc1ccc(Nc2cc(C)nc3ncnn23)cc1` has an activity remaining (% of control) of 112%.
Molecule `O=C(OCCN1C(=O)c2ccccc2C1=O)c1ccc([N+](=O)[O-])cc1` has an activity remaining (% of control) of 90.6%.
In the case of `COc1ccc(C(=O)Nc2c[nH]c(=O)[nH]c2=O)cc1OC`, the activity remaining (% of control) is reported as 54.8%.
`CCCCNC(=O)c1c[nH]c2ccc(S(=O)(=O)Nc3ccc(OCC)cc3)cc2c1=O` was tested, and the activity remaining (% of control) was 32.9% (active).
In the case of `Cc1nc2sc3ccccc3c2s1`, the activity remaining (% of control) is reported as 122%.
With `CCCOC(=O)c1cccc(NC(=O)COc2cccc(Cl)c2)c1` the activity remaining (% of control) was 91.3%.
For `O=C(Nc1ccccc1F)c1ccc([N+](=O)[O-])cc1Cl`, the activity remaining (% of control) was 205%.
With `Cc1ccc(S(=O)(=O)N2CCC(N3CCCCCC3)CC2)cc1` the activity remaining (% of control) was 79.2%.
With `COc1ccc(C2CC(c3c(-c4ccccc4)c4cc(Br)ccc4[nH]c3=O)=NN2C(=O)c2ccncc2)cc1` (centres undefined) the activity remaining (% of control) was 97.8%.
With `Cc1ccc(S(=O)(=O)CCc2nnc(NC(=O)c3ccc(C(C)(C)C)cc3)s2)cc1` the activity remaining (% of control) was 50.6%.
For `O=S(=O)(c1cccc(S(=O)(=O)N2CCC(n3nnc4ccccc43)CC2)c1)N1CCCCC1`, the activity remaining (% of control) was 42.6% (active).
`Fc1ccc2nc(Nc3nc4c(s3)CCCC4)sc2c1` was tested, and the activity remaining (% of control) was 43.8% (active).
`COc1ccc(OC)c(NC(=O)c2cc(Cl)ccc2[N+](=O)[O-])c1` was tested, and the activity remaining (% of control) was 90.2%.
`CCC(=O)OCC1OC(n2ccc(=O)[nH]c2=O)CC1OC(=O)CC` (centres undefined) showed an activity remaining (% of control) of 130%.
Molecule `COc1cc(NC(=O)COc2ccccc2)c(OC)cc1Cl` has an activity remaining (% of control) of 141%.
For `NC(=O)c1ccccc1NC(=O)COc1ccc([N+](=O)[O-])cc1`, the activity remaining (% of control) was 138%.
`CCOc1ccc(C(=O)Nc2cccc(C(=O)Nc3cccc4ccccc34)c2)cc1[N+](=O)[O-]` was tested, and the activity remaining (% of control) was 71.1%.
Molecule `N#Cc1c(NC(=O)CCCN2C(=O)c3ccccc3C2=O)oc(-c2ccccc2)c1-c1ccccc1` has an activity remaining (% of control) of 56.8%.
`CCOC(=O)c1c(NC(=O)c2cccnc2)sc2c1CCCC2` was tested, and the activity remaining (% of control) was 131%.
Molecule `O=c1oc2ccccc2cc1-c1nnc(-c2ccccc2)o1` has an activity remaining (% of control) of 380%.
`CCOC(=O)c1ccc2nc(C34CC5CC(CC(C5)C3)C4)ccc2c1` showed an activity remaining (% of control) of 126%.
`COc1cccc(NS(=O)(=O)c2ccc3[nH]cc(C(=O)NCCCOC(C)C)c(=O)c3c2)c1` showed an activity remaining (% of control) of 79.5%.
`COc1cc(C2CC(=O)Nc3c2cc(Br)c2ccccc32)cc(Br)c1OC` (centres undefined) gave an activity remaining (% of control) of 57.5%.
`O=C1CC(Nc2ccc3ccccc3c2)C(=O)N1c1ccccc1` (centres undefined) gave an activity remaining (% of control) of 163%.
Molecule `Cc1cccc2cc(CN(Cc3cccs3)C(c3nnnn3C3CCCC3)C(C)C)c(=O)[nH]c12` (centres undefined) has an activity remaining (% of control) of 57.3%.
`COc1ccc(-c2csc(NC(=O)c3ccc(S(=O)(=O)N4CC(C)CC(C)C4)cc3)n2)cc1C` (centres undefined) gave an activity remaining (% of control) of 92.9%.
`CN1C(=O)C(=O)/C(=C(/O)c2ccc(F)cc2)C1c1ccc(F)cc1` (centres undefined) showed an activity remaining (% of control) of 58.4%.
`CC(=O)CCN1C(=O)C(=O)c2ccccc21` was tested, and the activity remaining (% of control) was 83.2%.
`CCOC(=O)c1c(N=c2oc3ccccc3cc2C(=O)Nc2ccc(F)cc2)sc(C)c1C` showed an activity remaining (% of control) of 63.1%.
`O=C(c1ccccc1)N1CCN(c2ccc([N+](=O)[O-])cc2F)CC1` gave an activity remaining (% of control) of 64.8%.
`COc1ccc(N2C(=O)CSC2c2cc(Br)ccc2OC)cc1` (centres undefined) gave an activity remaining (% of control) of 80.4%.
For `CCN(CC)S(=O)(=O)c1ccc(C(=O)Nc2nc3c(s2)C(=O)CC(C)(C)C3)cc1`, the activity remaining (% of control) was 55.1%.
In the case of `COc1ccc2cc(C(=O)Nc3cccc(C(F)(F)F)c3)c(=N)oc2c1`, the activity remaining (% of control) is reported as 72.3%.
In the case of `O=C(Nc1ccc(-c2cn3ccccc3n2)cc1)c1ccc(Br)cc1`, the activity remaining (% of control) is reported as 63.1%.
With `CC(=O)NCCN1C(=O)C(=O)/C(=C(/O)c2ccc(Cl)cc2)C1c1ccccc1F` (centres undefined) the activity remaining (% of control) was 108%.
Molecule `O=C(Cn1c(=O)sc2ccccc21)Nc1nc2c(s1)CCCC2` has an activity remaining (% of control) of 79.8%.
`COc1ccc(C(=O)n2nnc3ccccc32)cc1` was tested, and the activity remaining (% of control) was 95.3%.
In the case of `C=CCn1c2ccccc2c2nnc(SC(CC)C(=O)Nc3nc(C)c(C(=O)OCC)s3)nc21` (centres undefined), the activity remaining (% of control) is reported as 42% (active).
`COC(=O)C1=C(C)Nc2nnnn2C1c1ccccc1` (centres undefined) gave an activity remaining (% of control) of 171%.
Work on `O=C1CSC(c2ccc([N+](=O)[O-])cc2)N1c1ccc(Br)cc1` (centres undefined) yielded an activity remaining (% of control) of 83.1%.
With `COC(=O)c1sc(-c2ccccc2)cc1NC(=O)c1ccc(S(=O)(=O)N2CCOCC2)cc1` the activity remaining (% of control) was 193%.
Molecule `C[n+]1ccccc1C=Cc1ccccc1` has an activity remaining (% of control) of 120%.
For `CC(C)(C)C(O)Cn1c(=N)n(Cc2ccc(Cl)cc2)c2ccccc21` (centres undefined), the activity remaining (% of control) was 201%.
`COc1ccccc1NS(=O)(=O)c1cc(C(=O)c2ccc(Br)cc2)ccc1C` showed an activity remaining (% of control) of 78.7%.
`COc1ccc(-n2nc3c(c2NC(=O)Cc2ccccc2)CSC3)cc1` gave an activity remaining (% of control) of 73.5%.
`Cc1ccc[n+](CC(=O)c2ccc(Cl)cc2)c1C` was tested, and the activity remaining (% of control) was 57.4%.
For `Cc1cccc(C)c1OCC(O)CN1CCCCC1` (centres undefined), the activity remaining (% of control) was 59.4%.
`CCOc1ccccc1NC(=O)c1c(NC(=O)c2cccs2)sc2c1CCC(C)C2` (centres undefined) showed an activity remaining (% of control) of 92.6%.
`CCn1c(N2CCCC2)nc2c1c(=O)n(C)c(=O)n2C` was tested, and the activity remaining (% of control) was 117%.
`COc1ccc(CCNC(=O)c2cccc([N+](=O)[O-])c2C)cc1` was tested, and the activity remaining (% of control) was 86.2%.
`CCc1ccc(OC(=O)c2cc3cc(Br)ccc3oc2=O)cc1` was tested, and the activity remaining (% of control) was 80.8%.
`Cc1ccc(S(=O)(=O)N(CC(O)CN2C(=O)NC(C)(C)C2=O)c2cccc([N+](=O)[O-])c2)cc1` (centres undefined) showed an activity remaining (% of control) of 74.1%.
`COc1ccc(C(=O)Nc2ccc3oc(-c4ccc(C)cc4)nc3c2)cc1[N+](=O)[O-]` showed an activity remaining (% of control) of 77%.
In the case of `CCOC(=O)c1sc(NC(=O)C(CC)Sc2nccn2C)nc1C` (centres undefined), the activity remaining (% of control) is reported as 90.3%.
For `CCCCOc1ccc(C(=O)Nc2nc3ccc4nc(C)sc4c3s2)cc1`, the activity remaining (% of control) was 167%.
`Cc1ccc(S(=O)(=O)NCCN=Cc2ccc3c(c2)OCO3)cc1` was tested, and the activity remaining (% of control) was 99.1%.
For `CCCOc1ccc(C(=O)Nc2c(C)ccc3nsnc23)cc1`, the activity remaining (% of control) was 203%.
Molecule `Cc1cc(Br)ccc1N1C(=O)C2CCCCC2C1=O` (centres undefined) has an activity remaining (% of control) of 93.8%.
`CC(=O)NC12CC3CC(C1)CC(c1ccc([N+](=O)[O-])cc1)(C3)C2` was tested, and the activity remaining (% of control) was 70.3%.
Work on `CC(C)(C)n1nnnc1C(c1cccs1)N(Cc1cccnc1)CC1CCCO1` (centres undefined) yielded an activity remaining (% of control) of 80.9%.
With `CCOC(=O)c1sc(NC(=O)c2cc(Cl)ccc2[N+](=O)[O-])nc1C` the activity remaining (% of control) was 56.8%.
For `CC(C)(C)c1ccc(C(=O)Nc2nnc(Cc3ccc(F)cc3)s2)cc1`, the activity remaining (% of control) was 75.1%.
Molecule `CCOc1c([N+](=O)[O-])c(=O)oc2ccccc12` has an activity remaining (% of control) of 111%.
`O=C(O)CCCC(=O)NC1=NCCS1` showed an activity remaining (% of control) of 91.1%.
Work on `Cc1c(Cc2ccccc2)c(=O)oc2c(C)c(OC(C)C)ccc12` yielded an activity remaining (% of control) of 64.3%.
`COc1ccc(-n2nc3cc(C)c(NC(=O)c4ccc(Br)o4)cc3n2)cc1` was tested, and the activity remaining (% of control) was 63%.
`O=C(Nc1cc2cccc([N+](=O)[O-])c2oc1=O)c1ccccc1[N+](=O)[O-]` was tested, and the activity remaining (% of control) was 61.5%.
With `Fc1ccc2nc(N3CCCCC3)sc2c1` the activity remaining (% of control) was 108%.
`O=C(Nc1nc2ccccc2s1)C1CC(=O)N(c2ccccc2Cl)C1` (centres undefined) gave an activity remaining (% of control) of 204%.
In the case of `O=[N+]([O-])c1ccc(C=Nc2nc3c(s2)CCCC3)cc1`, the activity remaining (% of control) is reported as 113%.
`O=C(Nc1nc2c(s1)C(=O)CCC2)c1ccccc1Cl` gave an activity remaining (% of control) of 51.9%.
With `NC(=O)c1c(NC(=O)c2ccc(Oc3ccccc3)cc2)sc2c1CCCCC2` the activity remaining (% of control) was 77.2%.
`CC(C)C(=O)N1c2ccccc2NC2=C(C(=O)CC(c3ccccc3)C2)C1c1ccc(F)cc1` (centres undefined) showed an activity remaining (% of control) of 63.6%.
With `Cn1c(C#CC(C)(C)O)cc2ccccc21` the activity remaining (% of control) was 106%.
`CCOc1ccc(C(=O)Nc2ccc3c(c2)oc2ccccc23)cc1` gave an activity remaining (% of control) of 144%.
In the case of `CC(C)c1ccc2c(c1)c(SC(C)(C)C)c(CC(C)(C)C(=O)O)n2Cc1ccc(Cl)cc1`, the activity remaining (% of control) is reported as 17.2% (active).
`Cc1ccc2nc(NC(=O)c3ccccc3[N+](=O)[O-])sc2c1` was tested, and the activity remaining (% of control) was 91.2%.
For `Cn1c(SCC(=O)c2ccc(Cl)cc2)nc2c1c(=O)[nH]c(=O)n2C`, the activity remaining (% of control) was 112%.
`CCC(C)(C)n1nnnc1C(c1cccs1)N1CCN(Cc2ccccc2)CC1` (centres undefined) gave an activity remaining (% of control) of 85.8%.
For `COCCc1nnc(NC(=O)c2ccc([N+](=O)[O-])cc2)s1`, the activity remaining (% of control) was 111%.
For `O=C(CC(=O)Nc1ccc2c(c1)Cc1cc([N+](=O)[O-])ccc1-2)Nc1ccc2c(c1)Cc1cc([N+](=O)[O-])ccc1-2`, the activity remaining (% of control) was 74%.
`Cc1c(N=Cc2cc(Br)ccc2O)c(=O)n(-c2ccccc2)n1C` showed an activity remaining (% of control) of 106%.
